PubChem BioAssay
This is one part of the list. Activity calls are given as the source filed them. Cut-off read from the data, not from the text of the source, unless noted: active = activity above about 50%; inactive = the rest.

Tests used:
[1] = Brca1-Bard1 BiLC signal decrease – luminescence, single concentration, counter-screen for Mdm2/MdmX interaction inhibitor project, confirmation (AID 504668; call rule not given here); settings: Brca1/Bard1 bimolecular luciferase complementation counterscreen, at 8 µM, stronger effect = higher value
[2] = target: Tumor necrosis factor receptor superfamily member 10B (Homo sapiens) (UniProt O14763); test: viability loss of caspase-8 NB7 cells with TRAIL – with/without TRAIL, luminescence panel, confirmation (AID 651596); settings: NB7 neuroblastoma + caspase-8, TRAIL sensitization, NB7 Caspase-8, with TRAIL, mean of runs, at 10 µM, stronger effect = higher value
Tumor necrosis factor receptor superfamily member 10B (Homo sapiens), sequence (O14763 whole entry, looked up): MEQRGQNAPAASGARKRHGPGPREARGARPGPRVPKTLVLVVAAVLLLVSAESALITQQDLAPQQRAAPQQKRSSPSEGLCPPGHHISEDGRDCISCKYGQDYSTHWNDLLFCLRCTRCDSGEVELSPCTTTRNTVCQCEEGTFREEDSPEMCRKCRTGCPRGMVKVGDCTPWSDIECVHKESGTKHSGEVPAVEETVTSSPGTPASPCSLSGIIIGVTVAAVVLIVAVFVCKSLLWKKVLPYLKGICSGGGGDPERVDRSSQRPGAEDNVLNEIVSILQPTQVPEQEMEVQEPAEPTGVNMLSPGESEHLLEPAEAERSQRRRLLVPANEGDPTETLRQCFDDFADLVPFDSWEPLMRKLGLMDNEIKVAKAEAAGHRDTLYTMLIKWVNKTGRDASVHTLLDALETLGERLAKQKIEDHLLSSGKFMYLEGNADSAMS

[3] = as above; settings: NB7 neuroblastoma + caspase-8, without TRAIL, NB7 Caspase-8, without TRAIL, mean of runs, at 10 µM
[4] = HIF-2a driven luciferase blockers, single dose – luminescence, 786-0 RCC cells, confirmation (AID 651580;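 active = mean inhibition across four replicates of at least 40 percent at the single tested concentration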); settings: HIF-2a luciferase reporter luminescence, overnight, at 18.8 µM, stronger effect = higher value
[5] = HIF-1a luciferase reporter signal reduction – MiaPaCa-2 cells, single concentration, counter-screen for HIF-2a inhibitor project, confirmation (AID 651589;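 active = mean inhibition of the reporter signal across four replicates at the single tested dose of 50% or more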); settings: MiaPaCa-2 HIF-1a luciferase reporter, desferoxamine, overnight; at 18.8 µM; stronger effect = higher value

Row | SMILES | inhibition [1] | activity [2] [%] | activity [3] [%] | inhibition [4] | inhibition [5]
1 | O=C(C[C@@H]1C/C=C/CC[C@H](Cc2ccc(F)cc2)C(=O)OC[C@@H](Cc2ccccc2)NC1=O)N[C@H](CO)Cc1ccccc1 | 29.8% (active) | 87.7 | 95.8 | – | –
2 | Cc1ccc(N(Cc2cc(=O)[nH]c3ccccc23)C(=O)CCl)cc1 | 25.3% (active) | 99.1 | 99.3 | 76.7% (active) | 107% (active)
3 | Cc1ccc(C)c(C(=O)Cn2ncc(Cl)c(Cl)c2=O)c1 | 31.7% (active) | 99.7 | 99.3 | – | –
4 | CN(C)CCCNC(=O)c1ccc(-c2nc(-c3ccc(Cl)cc3)cs2)cc1 | 28.3% (active) | 95.2 | 97.6 | – | –
5 | CCCCCCCNC(=O)C1(CC2CC(c3ccc(Cl)cc3)=NO2)CCNCC1 (stereo not drawn) | 25.4% (active) | 41.9 | 93.1 | – | –
6 | COc1ccc(NC(=O)c2nc(S(=O)(=O)Cc3cccc(C)c3)ncc2Cl)c(OC)c1 | 23.1% (active) | 30 | 66.4 | – | –
7 | CC(C)(C)c1ccc(C(=O)O/N=C(\N)c2ccccc2)cc1 | 23.3% (active) | 99.4 | 99.6 | – | –
8 | CCCCCCCC[n+]1cccc2c3ccccc3ccc21 | 23.3% (active) | 74.7 | 63.9 | – | –
9 | CCCCCN=C(N)N/N=C/c1c[nH]c2ccc(OC)cc12 | 30.4% (active) | 96.9 | 98 | – | –
10 | O=C(Nc1ccc(OCC(F)(F)C(F)F)c(C(F)(F)F)c1)c1ccccc1O | 28.2% (active) | 67.8 | 68 | – | –
11 | CCCCC(O)(CCCC)C(=O)NN(C(=O)CCl)c1ccccc1 | 34% (active) | 92.2 | 95.7 | – | –
12 | C(=N\Nc1nncc2ccccc12)/c1ccccn1 | 29.9% (active) | 78.7 | 80.2 | – | –
